# From PubChem BioAssay
# For some assays here: Results with a measured potency or affinity are listed apart. The source made the active and inactive calls.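 The calls were made as follows, unless noted: active = primary screen hit whose calcium fluorescence ratio, in both repeats, exceeds the weak agonist control mean by 3 SD; inactive = the rest.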
# How the values were obtained:
# [1] = tested on: TRPC4 beta (transient receptor potential cation channel C4), mouse; assay: TRPC4 cation channel opening, retest – cell-based, Fluo4 calcium, HEK293 TRPC4beta/mu-opioid, duplicates, 10 µM, confirmation (AID 2426;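 active = fluorescence ratio normalized to control raised more than 50% in primary screen plus both repeat runs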;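 as to activation: percent rise of integrated ratio over buffer wells lacking compound which define 0%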); details: Fluo4 calcium fluorescence, at 10 µM; hits give high values
# [2] = tested on: transient receptor potential cation channel C4 beta (TRPC4), mouse; assay: TRPC4 cation channel opening, second retest – cell-based, second round, Fluo4, HEK293 TRPC4beta/mu-opioid, 1 µM, confirmation (AID 2461;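 active = primary screen active and over 50% activation in each of two duplicate runs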); details: Fluo4 calcium fluorescence, at 1 µM; hits give high values
# [3] = tested on: TRPC4 (transient receptor potential cation channel C4 beta), mouse; assay: potentiation of DAMGO EC20 TRPC4 response – cell-based, second round, Fluo-4, HEK293 TRPC4beta/mu-opioid, 1 µM, confirmation (AID 2554;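 active = primary screen hit whose fluorescence ratio, in both repeats, exceeds the weak agonist control mean by 3 SD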); details: DAMGO EC20, Fluo-4 calcium flux, at 1 µM; hits give high values
# [4] = tested on: TRPC4 beta (transient receptor potential cation channel C4), mouse; assay: potentiation of DAMGO EC20 TRPC4 response – cell-based, Fluo-4, HEK293 TRPC4beta/mu-opioid, confirmation (AID 2555); details: DAMGO EC20, Fluo-4 calcium flux, at 10 µM; hits give high values
# [5] = molecular target: Short transient receptor potential channel 4 (Mus musculus) (UniProt Q9QUQ5); assay: blockers of DAMGO-evoked TRPC4 calcium flux – cell-based, Fluo4, HEK293 TRPC4beta/mu-opioid, confirmation (AID 2636;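 active = calcium signal cut by more than 3 SD below the full-agonist control yet still positive, in both repeats and the earlier primary screen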); details: at 10 µM; hits give high values
# [6] = molecular target: Short transient receptor potential channel 4 (Mus musculus) (UniProt Q9QUQ5); assay: blockers of DAMGO-evoked TRPC4 calcium flux – cell-based, second round, Fluo4, HEK293 TRPC4beta/mu-opioid, 1 µM, confirmation (AID 2637;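 active = calcium signal ratio cut to more than 3 SD under the fully stimulated control mean yet still positive, in both repeats and the primary screen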); details: at 1 µM; hits give high values
# [7] = molecular target: Short transient receptor potential channel 4 (Mus musculus) (UniProt Q9QUQ5); assay: calcium entry via TRPC4 opening agents – cell-based, HEK293 TRPC4/mu-opioid, Fluo-4 calcium, dose response (AID 434937;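 active = primary screen activator hit with a dose response curve and TRPC4 channel activation at any tested dose; inactive = no activation, no dose response, or not a primary hit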)
# [8] = molecular target: Short transient receptor potential channel 4 (Mus musculus) (UniProt Q9QUQ5); assay: potentiation of DAMGO-evoked TRPC4 calcium signal – cell-based, HEK293 TRPC4/mu-opioid, Fluo-4 calcium, EC20 DAMGO, dose response (AID 434941;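 active = earlier screen potentiator hit that boosts the TRPC4 ion channel at some dose, with a dose response; inactive = no potentiation, no dose response, or not a prior hit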;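 also: calcium entry triggered by an EC20 dose of DAMGO at the co-expressed mu-opioid receptor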)
# [9] = molecular target: Short transient receptor potential channel 4 (Mus musculus) (UniProt Q9QUQ5); assay: block of DAMGO-driven TRPC4 calcium entry – cell-based, HEK293 TRPC4/mu-opioid, Fluo-4 calcium, dose response (AID 434942;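 active = primary screen inhibitor hit that blocks the TRPC4 channel at some tested dose, yielding a dose curve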)
# [10] = molecular target: Short transient receptor potential channel 6 (Mus musculus) (UniProt Q61143); assay: TRPC6 blockade by TRPC4 inhibitor hits – cell-based, HEK293, membrane potential dye, duplicate, selectivity assay for TRPC4 inhibitor project, confirmation (AID 434948;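 active = active in primary screen and both duplicates, each dropping signal beyond three positive-control SD with fluorescence still positive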); details: HEK293 TRPC6, membrane potential dye fluorescence, at 10 µM, stimulated with maximal-effect acetylcholine; hits give high values
# [11] = molecular target: Short transient receptor potential channel 6 (Mus musculus) (UniProt Q61143); assay: TRPC6 opening by TRPC4 activator hits – cell-based, HEK293, membrane potential dye, duplicate, selectivity assay for TRPC4 activator project, confirmation (AID 434950;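 active = membrane potential signal rise above negative control mean plus 3 SD in both duplicates, also active in the earlier TRPC4 screen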); details: HEK293 TRPC6, membrane potential fluorescence, at 10 µM; activation: hits give high values; outcome: activation
# [12] = molecular target: Short transient receptor potential channel 6 (Mus musculus) (UniProt Q61143); assay: positive modulators of mouse TRPC6 channel – HEK293 cells, membrane potential dye, duplicate, selectivity assay for TRPC4 potentiator project, confirmation (AID 434952;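 active = compound raising the membrane signal above positive-control mean plus 3 SD in both repeats, and a primary screen hit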); details: HEK293 TRPC6, membrane potential dye fluorescence, at 10 µM, maximal acetylcholine added after compound; hits give high values
# [13] = molecular target: Short transient receptor potential channel 4 (Mus musculus) (UniProt Q9QUQ5); assay: calcium flux activators in TRPC4/5HT1a cells, counter-screen for TRPC4 activator project, cell-based, second counter screen, HEK293 TRPC4/5HT1a, Fluo-4 (AID 434977;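 active = calcium signal rise above buffer-control mean plus 5 SD in both duplicates, and also a hit in the primary screen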;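 as to activation: plate controls were assay buffer for no effect and maximal serotonin response for full effect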); details: Fluo-4 calcium flux, at 10 µM; hits give high values
# [14] = serotonin-gated TRPC4 signal block – cell-based, second counter screen, HEK293 TRPC4/5HT1a, Fluo-4, counter-screen for TRPC4 inhibitor project, confirmation (AID 434978;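 active = primary screen active whose calcium signal fell more than 3 SD beyond the full-serotonin control mean in both duplicate plates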;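 also: serotonin given first at submaximal then at maximal dose after compound preincubation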); details: Fluo-4 calcium flux, at 10 µM, serotonin added to trigger calcium flux; hits give high values
# [15] = tested on: TRPC4 (mouse), co-expressed with 5HT1a in HEK293; assay: enhancement of serotonin-evoked TRPC4 response – cell-based, second counter screen, HEK293 TRPC4/5HT1a, Fluo-4, counter-screen for TRPC4 potentiator project, confirmation (AID 434979;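 active = signal rise over 3 SD above mean of control wells given weak agonist, in both repeats and first screen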); details: Fluo-4 calcium flux, at 10 µM, serotonin added at its EC20 dose; hits give high values
# [16] = nonspecific calcium rise without TRPC4 – cell-based, HEK293 mu-opioid receptor line, counter-screen for TRPC4 activator project, confirmation (AID 449723;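 active = hit in primary screen, with calcium signal over 5 SD above buffer well mean in both duplicates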;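 also: counter screen cells carry the mu-opioid receptor alone and lack TRPC4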); details: HEK293 mu-opioid cells, Fluo-4 calcium fluorescence, at 10 µM; hits give high values
# [17] = nonspecific potentiation of DAMGO calcium response – cell-based, HEK293 mu-opioid receptor line, counter-screen for TRPC4 allosteric potentiator project, confirmation (AID 449724;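 active = calcium signal rise more than 3 SD above the low-dose agonist control mean, in both duplicate plates and the primary screen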); details: HEK293 mu-opioid receptor cells, Fluo-4 calcium flux, at 10 µM, compound added before EC20 DAMGO stimulus; hits give high values
# Short transient receptor potential channel 6 (Mus musculus), sequence (Q61143 whole entry, looked up): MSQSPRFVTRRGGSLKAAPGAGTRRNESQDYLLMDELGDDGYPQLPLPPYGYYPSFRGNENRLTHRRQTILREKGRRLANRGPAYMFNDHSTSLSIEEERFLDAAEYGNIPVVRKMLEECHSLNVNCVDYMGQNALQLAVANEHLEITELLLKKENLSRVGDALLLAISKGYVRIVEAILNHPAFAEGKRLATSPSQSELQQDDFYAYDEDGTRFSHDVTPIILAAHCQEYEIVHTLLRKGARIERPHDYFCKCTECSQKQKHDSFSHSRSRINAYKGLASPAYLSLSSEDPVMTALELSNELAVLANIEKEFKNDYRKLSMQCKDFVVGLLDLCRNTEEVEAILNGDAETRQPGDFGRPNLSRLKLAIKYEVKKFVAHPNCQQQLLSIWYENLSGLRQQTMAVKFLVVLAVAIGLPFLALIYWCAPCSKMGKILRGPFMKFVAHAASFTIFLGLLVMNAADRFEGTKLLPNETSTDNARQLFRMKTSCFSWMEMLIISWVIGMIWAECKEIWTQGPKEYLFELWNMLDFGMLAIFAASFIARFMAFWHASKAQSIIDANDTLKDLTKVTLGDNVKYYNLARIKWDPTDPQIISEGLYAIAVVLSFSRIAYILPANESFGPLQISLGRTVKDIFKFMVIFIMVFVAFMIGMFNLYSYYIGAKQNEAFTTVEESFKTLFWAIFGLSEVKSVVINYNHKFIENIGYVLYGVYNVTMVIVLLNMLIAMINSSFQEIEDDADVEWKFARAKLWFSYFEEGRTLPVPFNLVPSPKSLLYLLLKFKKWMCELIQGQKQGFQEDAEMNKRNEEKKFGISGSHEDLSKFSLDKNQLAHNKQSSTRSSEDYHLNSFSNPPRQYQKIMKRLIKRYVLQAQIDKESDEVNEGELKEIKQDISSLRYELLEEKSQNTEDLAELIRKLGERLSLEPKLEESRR
# Short transient receptor potential channel 4 (Mus musculus), sequence (Q9QUQ5 whole entry, looked up): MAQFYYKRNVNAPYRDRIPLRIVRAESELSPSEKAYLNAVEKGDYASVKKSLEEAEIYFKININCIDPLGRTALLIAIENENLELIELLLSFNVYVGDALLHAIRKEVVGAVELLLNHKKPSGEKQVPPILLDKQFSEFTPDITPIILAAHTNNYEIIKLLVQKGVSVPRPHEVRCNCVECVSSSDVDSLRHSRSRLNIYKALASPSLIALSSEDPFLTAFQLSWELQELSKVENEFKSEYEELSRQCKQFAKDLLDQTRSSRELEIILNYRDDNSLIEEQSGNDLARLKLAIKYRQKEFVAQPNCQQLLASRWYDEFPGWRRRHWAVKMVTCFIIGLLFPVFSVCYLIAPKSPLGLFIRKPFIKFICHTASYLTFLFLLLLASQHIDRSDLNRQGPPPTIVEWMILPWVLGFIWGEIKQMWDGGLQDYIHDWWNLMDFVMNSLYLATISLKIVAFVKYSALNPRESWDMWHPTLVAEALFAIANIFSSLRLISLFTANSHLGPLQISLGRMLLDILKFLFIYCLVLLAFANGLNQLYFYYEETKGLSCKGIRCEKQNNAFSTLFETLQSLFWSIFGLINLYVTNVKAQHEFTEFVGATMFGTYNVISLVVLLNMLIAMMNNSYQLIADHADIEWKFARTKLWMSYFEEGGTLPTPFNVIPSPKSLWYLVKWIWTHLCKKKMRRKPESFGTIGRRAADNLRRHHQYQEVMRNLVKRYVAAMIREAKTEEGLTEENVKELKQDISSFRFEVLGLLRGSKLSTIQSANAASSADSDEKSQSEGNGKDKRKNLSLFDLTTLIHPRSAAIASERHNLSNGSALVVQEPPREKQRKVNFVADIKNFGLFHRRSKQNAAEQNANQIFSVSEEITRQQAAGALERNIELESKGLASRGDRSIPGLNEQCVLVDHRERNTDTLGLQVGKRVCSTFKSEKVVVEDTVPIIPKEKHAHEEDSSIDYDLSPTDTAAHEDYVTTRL
structure (smiles),measurement,setting,value
Cc1cc(OCCN2CCCC2)ccc1[N+](=O)[O-],outcome,[1],inactive
same,outcome,[2],inactive
same,potentiation,[3],11% (active)
same,potentiation,[4],11% (active)
same,outcome,[5],inactive
same,outcome,[6],inactive
same,outcome,[7],inactive
same,outcome,[8],inactive
same,outcome,[9],inactive
same,outcome,[10],inactive
same,outcome,[11],inactive
same,outcome,[12],inactive
same,outcome,[13],inactive
same,outcome,[14],inactive
same,potentiation,[15],13.9% (active)
same,outcome,[16],inactive
same,outcome,[17],inactive
CCN(CC)CCOC(=O)c1cccc(Br)c1,outcome,[1],inactive
same,outcome,[2],inactive
same,potentiation,[3],14% (active)
same,potentiation,[4],12% (active)
same,outcome,[5],inactive
same,outcome,[6],inactive
same,outcome,[7],inactive
same,outcome,[8],inactive
same,outcome,[9],inactive
same,outcome,[10],inactive
same,outcome,[11],inactive
same,outcome,[12],inactive
same,outcome,[13],inactive
same,outcome,[14],inactive
same,potentiation,[15],8.39% (active)
same,outcome,[16],inactive
same,outcome,[17],inactive
O=[N+]([O-])c1cccc(CSc2nnc(Cc3ccccc3)n2-c2ccc(F)cc2)c1,outcome,[1],inactive
same,outcome,[2],inactive
same,outcome,[3],inactive
same,outcome,[4],inactive
same,outcome,[5],inactive
same,outcome,[6],inactive
same,outcome,[7],inactive
same,outcome,[8],inactive
same,outcome,[9],inactive
same,outcome,[10],inactive
same,outcome,[11],inactive
same,outcome,[12],inactive
same,outcome,[13],inactive
same,outcome,[14],inactive
same,outcome,[15],inactive
same,outcome,[16],inactive
same,outcome,[17],inactive
COc1cc(Cl)c(S(=O)(=O)N2CCN(Cc3ccc4c(c3)OCO4)CC2)cc1Cl,outcome,[1],inactive
same,outcome,[2],inactive
same,outcome,[3],inactive
same,potentiation,[4],10% (active)
same,outcome,[5],inactive
same,outcome,[6],inactive
same,outcome,[7],inactive
same,outcome,[8],inactive
same,outcome,[9],inactive
same,outcome,[10],inactive
same,outcome,[11],inactive
same,outcome,[12],inactive
same,outcome,[13],inactive
same,outcome,[14],inactive
same,potentiation,[15],16.8% (active)
same,outcome,[16],inactive
same,outcome,[17],inactive
c1ccc(C2(CN3CCNC[C@H]3Cc3cccc4ccccc34)CC2)cc1,activation,[1],161% (active)
same,outcome,[2],inactive
same,outcome,[3],inactive
same,outcome,[4],inactive
same,outcome,[5],inactive
same,outcome,[6],inactive
same,outcome,[7],inactive
same,outcome,[8],inactive
same,outcome,[9],inactive
same,outcome,[10],inactive
same,outcome,[11],inactive
same,outcome,[12],inactive
same,activation,[13],5.82% (active)
same,outcome,[14],inactive
same,outcome,[15],inactive
same,outcome,[16],inactive
same,outcome,[17],inactive
N=c1c(C(=O)NCc2ccc(F)cc2)cc2c(=O)n3ccccc3nc2n1Cc1ccco1,outcome,[1],inactive
same,outcome,[2],inactive
same,outcome,[3],inactive
same,potentiation,[4],17% (active)
same,outcome,[5],inactive
same,outcome,[6],inactive
same,outcome,[7],inactive
same,outcome,[8],inactive
same,outcome,[9],inactive
same,outcome,[10],inactive
same,outcome,[11],inactive
same,outcome,[12],inactive
same,outcome,[13],inactive
same,outcome,[14],inactive
same,outcome,[15],inactive
same,outcome,[16],inactive
same,outcome,[17],inactive
O=C(NCCCN1CCN(CCCNC(=O)c2cccc(Cl)c2)CC1)c1cccc(Cl)c1,outcome,[1],inactive
same,outcome,[2],inactive
same,potentiation,[3],22% (active)
same,outcome,[4],inactive
same,outcome,[5],inactive
same,outcome,[6],inactive
same,outcome,[7],inactive
same,outcome,[8],inactive
same,outcome,[9],inactive
same,outcome,[10],inactive
same,outcome,[11],inactive
same,outcome,[12],inactive
same,outcome,[13],inactive
same,outcome,[14],inactive
same,potentiation,[15],11.3% (active)
same,outcome,[16],inactive
same,outcome,[17],inactive
